# Assay results taken from PubChem BioAssay (NCATS).
# Records with an inconclusive call do not appear. Entries that show only a call come without a potency. Unmarked numbers belong to inactive results. The source made the active and inactive calls. Unless noted, the call rests on the fitted dose curve; in most records, active means well fitted curve in the direction sought with a large enough effect; inconclusive means small, poorly fitted or top-dose-only effect, or another doubt; inactive means no such curve, though single readings can be large; an effect the other way counts as inactive or inconclusive. Positions of bridges follow the written chain, without caps; N, C: chain ends. Non-standard residues stand in square brackets, D forms with d. Residues, ends and D or L forms follow the SMILES beside them. *: point of attachment. X1 = CCC(C)C(N)C1=NC(C(=O)*)CS1; dOrn = NCCC[C@@H](N)C(=O)O
# What was measured:
# [1] = biological target: Aldehyde dehydrogenase, mitochondrial (Homo sapiens) (UniProt P05091); test: qHTS for Inhibitors of the Aldehyde Dehydrogenase Family (ALDH2) Confirmatory screens (AID 2061303; active means well fitted inhibition curve with a large enough effect; title and protocol of this record describe different tests; further: nearly all actives have a fitted effect of over 45% in size; further: potency means the concentration at half of the fitted maximal effect)
# [2] = biological target: Aldehyde dehydrogenase, mitochondrial (Homo sapiens) (UniProt P05091); test: qHTS for Inhibitors of the Aldehyde Dehydrogenase Family (ALDH2) Primary screen (AID 2061308); further: nearly all actives have a fitted effect of over 55% in size; further: potency means the concentration at half of the fitted maximal effect
# [3] = qHTS for Inhibitors of the Aldehyde Dehydrogenase Family (ALDH1A2, ALDH1A3, ALDH2, ALDH3A1) (AID 2061307); further: nearly all actives have a fitted effect of over 50% in size; on potency: test system not described further here; potency means the concentration at half of the fitted maximal effect
# [4] = biological target: Aldehyde dehydrogenase 1A1 (Homo sapiens) (UniProt P00352); test: qHTS for Inhibitors of the Aldehyde Dehydrogenase Family (ALDH1A1) Confirmatory screens (AID 2061316); further: nearly all actives have a fitted effect of over 65% in size; further: potency means the concentration at half of the fitted maximal effect
# [5] = biological target: Retinal dehydrogenase 2 (Homo sapiens) (UniProt O94788); test: qHTS for Inhibitors of the Aldehyde Dehydrogenase Family (ALDH1A2) Confirmation screens (AID 2061314); further: nearly all actives have a fitted effect of over 65% in size; further: potency means the concentration at half of the fitted maximal effect
# [6] = biological target: Retinaldehyde dehydrogenase 3 (Homo sapiens) (UniProt P47895); test: qHTS for Inhibitors of the Aldehyde Dehydrogenase Family (ALDH1A3) Primary screen (AID 2061315)
# [7] = biological target: Retinaldehyde dehydrogenase 3 (Homo sapiens) (UniProt P47895); test: qHTS for Inhibitors of the Aldehyde Dehydrogenase Family (ALDH1A3) Confirmatory screens (AID 2061311); further: nearly all actives have a fitted effect of over 60% in size; further: potency means the concentration at half of the fitted maximal effect
# [8] = biological target: Retinaldehyde dehydrogenase 3 (Homo sapiens) (UniProt P47895); test: qHTS for Inhibitors of the Aldehyde Dehydrogenase Family (ALDH1A3) Validation screen (AID 2061312); further: nearly all actives have a fitted effect of over 45% in size
# [9] = BET inhibitor-based combinations targeting novel dependencies in MECOM-rearranged (r) AML: SET-2 cell line (AID 2202231); conditions: SET-2 AML cells viability, CellTiter-Glo luminescence, 48 h; viability: active compounds read low, series mostly up to about 46 µM; further: nearly all actives have a fitted effect of over 35% in size
# Summary of the method: (§1)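 AML cell lines seeded at 500 cells/well, treated with 11-point dose curves for 48 h. Viability by CellTiter-Glo luminescence, normalised to DMSO and empty wells; activity expressed as AUC and per-cell-line Z-transformed AUC.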
# [10] = BET inhibitor-based combinations targeting novel dependencies in MECOM-rearranged (r) AML: OCI-AML3 cell line (AID 2202232); conditions: Potency: OCI-AML3 viability; further: series mostly up to about 46 µM; nearly all actives have a fitted effect of over 35% in size
# Summary of the method: as §1
# [11] = BET inhibitor-based combinations targeting novel dependencies in MECOM-rearranged (r) AML: MV-4-11 cell line (AID 2202233); further: nearly all actives have a fitted effect of over 45% in size
# Summary of the method: (§2)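 Cells at 500/well were exposed for 48 hr to MIPE v5.0 drugs as 11-point dose curves. Viability was read by CellTiter-Glo luminescence and normalized to DMSO and empty-well controls. Activity was expressed as AUC and per-cell-line Z-AUC.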
# [12] = BET inhibitor-based combinations targeting novel dependencies in MECOM-rearranged (r) AML: HNT-34 cell line (AID 2202234); further: nearly all actives have a fitted effect of over 35% in size
# Summary of the method: as §2
# [13] = BET inhibitor-based combinations targeting novel dependencies in MECOM-rearranged (r) AML: UCSD-AML1 cell line (AID 2202235); further: series mostly up to about 46 µM; nearly all actives have a fitted effect of over 40% in size
# Summary of the method: as §2
# [14] = BET inhibitor-based combinations targeting novel dependencies in MECOM-rearranged (r) AML: AML-191 cell line (AID 2202236; further: nearly all actives have a fitted effect of over 35% in size)
# Summary of the method: as §1
# [15] = BET inhibitor-based combinations targeting novel dependencies in MECOM-rearranged (r) AML: AML-194 cell line (AID 2202237; further: nearly all actives have a fitted effect of over 40% in size)
# Summary of the method: as §1
compound,measurement,setting,value
COc1cc(O)c(C(CC(=O)N2CCCC(CN3CCCCC3)C2)c2ccc3c(c2)OCO3)c(OC)c1 (stereo not drawn),Potency,[1],inactive
same,Potency,[2],inactive
CCCCc1ccc(NC(=O)CSc2nc3ccccc3nc2N2CCOCC2)cc1,Potency,[1],inactive
same,Potency,[3],inactive
same,Potency,[4],inactive
CCc1nc2nc(C)cc(Nc3ccc(Br)cc3F)n2n1,Potency,[1],inactive
same,Potency,[3],inactive
same,Potency,[5],inactive
same,Potency,[4],inactive
O=C(O)c1ccc(-n2cccc2/C=C2\SC(=O)N(Cc3cccc(Cl)c3)C2=O)cc1,Potency,[1],11.3 µM (active)
same,Potency,[3],1.79 µM (active)
same,Potency,[6],inactive
same,Potency,[4],7.98 µM (active)
Cc1ccc(C(=O)NC2CCN(Cc3cccc(-c4cccc(C)c4)c3)CC2)cc1,Potency,[1],inactive
same,Potency,[3],inactive
same,Potency,[5],inactive
same,Potency,[4],inactive
CC(=O)/C=C1/C(=O)N(C)c2ccccc21,Potency,[1],inactive
same,Potency,[3],inactive
same,Potency,[5],14.2 µM (active)
same,Potency,[4],4 µM (active)
OCc1ccc(-c2ccc3ncnc(N4CCOCC4)c3c2)o1,Potency,[1],11.3 µM (active)
same,Potency,[3],1 µM (active)
same,Potency,[6],inactive
same,Potency,[4],3.18 µM (active)
CN1CCN(c2nn3c(=O)c4ccccc4nc3s2)CC1,Potency,[1],inactive
same,Potency,[2],inactive
same,Potency,[7],8.96 µM (active)
CCOc1ccccc1-c1nnc2n1N=C(c1cccc(OC)c1)CS2,Potency,[1],inactive
same,Potency,[2],inactive
same,Potency,[7],inactive
same,Potency,[5],inactive
same,Potency,[6],inactive
CCOc1ccc(NC(=O)CSc2nc3ccccc3nc2N2CCOCC2)cc1,Potency,[1],inactive
same,Potency,[3],inactive
same,Potency,[4],inactive
Cc1ccc(OCCn2c(CCNC(=O)c3ccc([N+](=O)[O-])cc3)nc3ccccc32)cc1,Potency,[1],22.5 µM (active)
same,Potency,[3],inactive
same,Potency,[5],inactive
same,Potency,[6],inactive
same,Potency,[4],17.9 µM (active)
N#Cc1cccc(N2CCN(Cc3ccc(F)c(Cl)c3F)CC2)n1,Potency,[1],15.8 µM (active)
same,Potency,[3],4.58 µM (active)
same,Potency,[4],14.5 µM (active)
COc1cc2c(cc1O)C(c1ccc(O)cc1)C(C)C(C)C2 (stereo not drawn),Potency,[1],inactive
same,Potency,[2],inactive
O=C(Cn1nc(-c2ccc(F)cc2)ccc1=O)NCCc1ccccc1,Potency,[1],inactive
same,Potency,[3],inactive
same,Potency,[6],inactive
same,Potency,[4],inactive
Cc1c(C(=O)N(C)CC2CCCO2)[nH]c2c1C(=O)CC(c1ccco1)C2 (stereo not drawn),Potency,[1],inactive
same,Potency,[2],inactive
same,Potency,[7],15.9 µM (active)
same,Potency,[5],12.7 µM (active)
COc1ccc(NC(=O)O[C@@H]2CO[C@H]3[C@@H]2OC[C@@H]3n2nnnc2SCc2ccco2)cc1,Potency,[1],inactive
same,Potency,[3],12.9 µM (active)
same,Potency,[4],10.2 µM (active)
Cc1ccc2nc3sc(C(=O)N4CCN(C)CC4)cc3cc2c1,Potency,[1],inactive
same,Potency,[2],inactive
same,Potency,[7],22.5 µM (active)
same,Potency,[5],10.1 µM (active)
COc1ccnc(NC(=S)N2CCN(c3ccccc3C(F)(F)F)CC2)c1,Potency,[1],inactive
same,Potency,[3],14.1 µM (active)
same,Potency,[5],11.3 µM (active)
same,Potency,[4],5.65 µM (active)
Cc1ccnc(NC(=S)N2CCN(C)CC2)c1,Potency,[1],inactive
same,Potency,[3],inactive
same,Potency,[5],inactive
same,Potency,[4],20.1 µM (active)
Cc1cc(-c2nnc3n2CCCCC3)c(C)n1-c1ccc(Br)cc1,Potency,[1],inactive
same,Potency,[3],inactive
same,Potency,[6],inactive
same,Potency,[4],12.7 µM (active)
Cc1ccc(OCCn2c(CCNC(=O)c3ccc(N)cc3)nc3ccccc32)cc1,Potency,[1],10.1 µM (active)
same,Potency,[3],0.896 µM (active)
same,Potency,[5],7.98 µM (active)
same,Potency,[6],inactive
same,Potency,[4],3.18 µM (active)
O=S1(=O)N=C(Oc2ccccc2Br)c2ccccc21,Potency,[1],inactive
same,Potency,[3],inactive
same,Potency,[6],inactive
O=C1c2ccccc2NC(c2ccc(-c3ccccc3F)o2)N1O (stereo not drawn),Potency,[1],11.3 µM (active)
same,Potency,[2],8.91 µM (active)
same,Potency,[7],inactive
same,Potency,[5],25.2 µM (active)
same,Potency,[6],inactive
N#Cc1ccc(-c2ccc(CNc3ccc(N4CCN5CCCCC5C4)cc3)o2)cc1 (stereo not drawn),Potency,[1],0.0252 µM (active)
same,Potency,[3],0.449 µM (active)
same,Potency,[5],inactive
same,Potency,[6],inactive
same,Potency,[4],8.96 µM (active)
O=C1CCCC2=C1C(c1ccccc1Cl)N=C(c1ccccn1)N2 (stereo not drawn),Potency,[1],inactive
same,Potency,[3],inactive
same,Potency,[6],inactive
COc1ccc(C2N(Cc3ccccc3)C(=O)c3ccccc3N2C)cc1COc1ccc(NC(C)=O)cc1 (stereo not drawn),Potency,[1],inactive
same,Potency,[3],10.1 µM (active)
same,Potency,[6],inactive
COc1cc(Nc2nc(-c3ccncc3)nc3ccccc23)ccc1N1CCN(C)CC1,Potency,[1],inactive
same,Potency,[2],inactive
CCC(C)C(N)C1=NC(C(=O)N[C@@H](CC(C)C)C(=O)N[C@H](CCC(=O)O)C(=O)N[C@H](C(=O)N[C@H]2CCCCNC(=O)[C@H](CC(N)=O)NC(=O)[C@@H](CC(=O)O)NC(=O)[C@H](Cc3cnc[nH]3)NC(=O)[C@@H](Cc3ccccc3)NC(=O)[C@H]([C@@H](C)CC)NC(=O)[C@@H](CCCN)NC2=O)[C@@H](C)CC)CS1 (stereo partly drawn) (X1-L[dE]IK[dOrn]I[dF]H[dD]N; lactam 4-C),Potency,[1],12.7 µM (active)
same,Potency,[2],inactive
same,Potency,[7],inactive
same,Potency,[8],inactive
same,Potency,[5],11.3 µM (active)
same,Potency,[6],inactive
same,Potency,[4],4 µM (active)
same,viability,[9],117%
same,Potency,[10],inactive
same,Potency,[11],inactive
same,Potency,[12],inactive
same,Potency,[13],inactive
same,Potency,[14],inactive
same,Potency,[15],inactive
